Laboratory results from PubChem BioAssay (NCI).
Compounds without any hit were thinned out: in the full panel of roughly 79,000, 15% have a hit. Activity calls are given as the source filed them. No stated cut-off is given here; in the data, active means growth inhibition above about 70%; inactive means the rest.

Experiments:
[1] = NCI Yeast Anticancer Drug Screen. Data for the rad50 strain (AID 155);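 further: 0% = growth of vehicle-only cultures of the same strain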; conditions: S. cerevisiae rad50 strain growth inhibition; at 50.0 µM; hits give high values
Summary of the method: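 Readout: growth inhibition relative to vehicle-treated cultures. Compound exposure was carried out in a genetically defined yeast strain deficient in DNA damage repair.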

[2] = NCI Yeast Anticancer Drug Screen. Data for the mec2-1 strain (AID 157); conditions: S. cerevisiae mec2-1 strain, at 50.0 µM, hits give high values
Summary of the method: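 mec2-1 yeast strain, carrying an alteration in DNA damage repair or cell cycle control, was exposed to compounds; growth inhibition was measured relative to vehicle-treated controls.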

[3] = NCI Yeast Anticancer Drug Screen. Data for the sgs1 mgt1 strain (AID 161);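 further: 0% = growth of cultures given vehicle only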; conditions: S. cerevisiae sgs1 mgt1 strain, at 50.0 µM, hits give high values
Summary of the method: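 This yeast growth screen uses a strain with defined DNA-repair lesions; compound-treated growth is compared with vehicle-treated growth.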

[4] = NCI Yeast Anticancer Drug Screen. Data for the cln2 rad14 strain (AID 165);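 further: 0% = growth equal to vehicle treated cultures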; conditions: S. cerevisiae cln2 rad14 strain, at 50.0 µM, hits give high values
Summary of the method: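 Yeast carrying cln2 and rad14 alterations (cell cycle control and DNA damage repair) were exposed to compounds. Growth inhibition was measured against vehicle-treated controls.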

[5] = NCI Yeast Anticancer Drug Screen. Data for the bub3 strain (AID 167); conditions: S. cerevisiae bub3 mutant strain, at 50.0 µM, hits give high values
Summary of the method: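 Readout: yeast growth inhibition, expressed relative to vehicle-only wells. The test organism is a mutant strain from a panel with lesions in DNA repair or checkpoint genes.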

[6] = NCI Yeast Anticancer Drug Screen. Data for the mlh1 rad18 strain (AID 175); conditions: S. cerevisiae mlh1 rad18 strain growth inhibition; at 50.0 µM; hits give high values
Summary of the method: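 Growth inhibition of the yeast strain was measured after compound exposure and expressed relative to vehicle-treated controls. The strain carries defined defects in DNA damage repair.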

Measured: growth inhibition

CCN(CC)CCN(Cc1ccccc1)C(=S)NC(=O)c1ccccc1
inactive: [1] -4.35% | [2] 2.15% | [3] -5.25% | [4] -5.8% | [5] 7.35% | [6] -19.5%

Cc1cccc(NC(=O)/C=C/C(=O)O)c1
inactive: [1] -31.9% | [2] -41% | [3] -17.9% | [4] -20.9% | [5] -29.6% | [6] -45.1%

Cc1ccc(S(=O)(=O)O)c2c([N+](=O)[O-])cccc12
inactive: [1] -8.85% | [2] 6.75% | [3] -11.1% | [4] -32.4% | [5] -9.85% | [6] -22.6%

C/C(=N/O)C1CC(C)([N+](=O)[O-])CCC1(C)O (centres undefined)
inactive: [1] -8.15% | [2] -13.6% | [3] -19.2% | [4] -8.5% | [5] 5.45% | [6] 5.65%

N#CCCC1(CCC#N)CCc2ccccc2C1=O
inactive: [1] 26.6% | [2] 1.2% | [3] 24.6% | [4] 25.9% | [5] 8.1% | [6] 40%

CS(=O)(=O)N(CCC#N)c1ccc(/C=N/NC(=O)CC(=O)Nc2cccc(Cl)c2)cc1
inactive: [1] -6.75% | [2] 18.1% | [3] 10.7% | [4] 19.6% | [5] -6.15% | [6] 8.65%

CCOC(=O)c1cnc2cc3c(cc2c1Nc1cccc(C(F)(F)F)c1)OCO3
inactive: [1] 5.95% | [2] -8.85% | [3] -9.5% | [4] -6.45% | [5] -2.75% | [6] -11.6%

CCN(CC)C1C(=O)NC1C#Cc1ccccc1 (centres undefined)
inactive: [1] 19% | [2] 6.5% | [3] 7.05% | [4] 5.95% | [5] 7.6% | [6] 15.6%

Cc1ccccc1NC(=O)CSc1nnc(Cc2ccccc2)o1
inactive: [1] -15.3% | [2] -20.6% | [3] -36.8% | [4] -13.5% | [5] -33.8% | [6] -35.5%

CSc1nc(NC2OCC(OC(C)=O)C(OC(C)=O)C2OC(C)=O)c(N=CC=Nc2c(NC3OCC(OC(C)=O)C(OC(C)=O)C3OC(C)=O)nc(SC)[nH]c2=O)c(=O)[nH]1 (centres undefined)
inactive: [1] 11.8% | [2] -7.9% | [3] -0.35% | [4] 7.15% | [5] -1.65% | [6] 8.25%

CCC1(O)c2ccccc2CCC1C (centres undefined)
inactive: [1] 12.8% | [2] -15.8% | [3] -15.3% | [4] -29.9% | [5] -33.1% | [6] -19.9%

CC(Oc1ccc2cc(C(=O)c3ccccc3)c(=O)oc2c1)C(=O)O (centres undefined)
inactive: [1] -4.25% | [2] 3.75% | [3] 19.2% | [4] 32.9% | [5] -0.1% | [6] 44.9%

NC(=O)c1[nH]c(COCCO)nc1N
inactive: [1] -20.4% | [2] -10.4% | [3] 14% | [4] -14.9% | [5] 7.05% | [6] 22.4%

CCOC(=O)CC1CC2c3cc(OC)c(OC)cc3CCN2CC1CC (centres undefined)
inactive: [1] 3.1% | [2] 12.8% | [3] -6.7% | [4] -5.25% | [5] 1.95% | [6] 13.8%

Cc1cccc2c(N=[N+]=[N-])cc(C(F)(F)F)nc12
inactive: [1] 5.35% | [2] 6.7% | [3] -0.6% | [4] -43% | [5] 12.7% | [6] -1.4%

Nc1ccc(-c2csc(Nc3ccnc4cc(Cl)ccc34)n2)cc1
inactive: [1] -1.75% | [2] -5.4% | [3] 4.25% | [4] -7.85% | [5] 18.9% | [6] 7.6%

CC(=O)OCCN(C)C
inactive: [1] 3.4% | [2] -1.85% | [3] -16% | [4] 8.5% | [5] -19.4% | [6] -10.4%

O=C1OC(c2cccc(Cl)c2)=N/C1=C\c1ccc(O)cc1
inactive: [1] 15.8% | [2] 9.85% | [3] 15.6% | [4] 8.35% | [5] 1.45% | [6] -3.2%

C[S+]1Cc2nc3ccccc3n2C1c1c(F)cccc1F (centres undefined)
inactive: [1] 4.65% | [2] -19.2% | [3] -1.75% | [4] 12.8% | [5] -14.7% | [6] 2.35%

O=C1C(O)=C(Cl)C(=O)C(OC2=C(Cl)C(=O)C(OC3=C(Cl)C(=O)C(OC4=C(Cl)C(=O)C(Cl)=C(Cl)C4=O)=C(Cl)C3=O)=C(Cl)C2=O)=C1Cl
inactive: [1] 9.55% | [2] 3.5% | [3] -17.3% | [4] -4.3% | [5] -2.35% | [6] 22.3%

Cc1ccc(N2P(N(C)C)N(c3ccc(C)cc3)P2(=O)N(C)C)cc1 (centres undefined)
inactive: [1] 12.4% | [2] 22.4% | [3] 9.45% | [4] -5.6% | [5] 3.6% | [6] 6.4%

O=C(O)c1ccc(C2CCCCC2O)cc1 (centres undefined)
inactive: [1] 2.05% | [2] 6.15% | [3] -9.2% | [4] -14.6% | [5] -2% | [6] 0.3%

COc1cc(C(=O)O)cc(O)c1OC
inactive: [1] 4.95% | [2] -4.5% | [3] -2.85% | [4] -6.25% | [5] 2.4% | [6] 8.45%

O=C1c2ccccc2C2(O)NC(=S)N(c3ccccc3)C12O (centres undefined)
inactive: [1] -14.2% | [2] -20.8% | [3] 4.95% | [4] 15.4% | [5] 6.2% | [6] -2.1%

c1ccc2c(c1)Cc1c(Cc3csc4ccccc34)ccc3cccc-2c13
inactive: [1] -14.2% | [2] -22.4% | [3] -4.1% | [4] 13.3% | [5] -5% | [6] -15.2%

COC(=O)C1C(=O)c2ccccc2C(C)C1c1ccccc1C (centres undefined)
inactive: [1] 5% | [2] 41.4% | [3] 26.2% | [4] 4.15% | [5] 55.8% | [6] 27.6%

N#Cc1ccc2c(c1)Sc1ccccc1N2
inactive: [1] 7.5% | [2] 3.05% | [3] -2.9% | [4] -43.4% | [5] -31% | [6] 21.7%

CC1=CC(=O)CC(C)(C)C1(O)/C=C/C(C)=C/C(=O)O (centres undefined)
inactive: [1] -11.6% | [2] -28.5% | [3] -56% | [4] -37% | [5] -41.7% | [6] 5.1%

CCCCCCSc1nc2c([nH]1)c(=O)n(C)c(=S)n2C
inactive: [1] 2.5% | [2] -3.1% | [3] 1.35% | [4] 1.5% | [5] 13.9% | [6] 19.1%

O=C1C(Cl)N(c2ccccc2[N+](=O)[O-])C1c1c[nH]c2ccccc12 (centres undefined)
inactive: [1] -13.6% | [2] -22.6% | [3] 3.65% | [4] -19.9% | [5] -26.2% | [6] -31.7%

CC(CC(=O)O)(CC(=O)O)c1ccccc1
inactive: [1] 19.6% | [2] -35.5% | [3] -11.2% | [4] -7.3% | [5] -7.05% | [6] -35.1%

Cc1cccc(C2=N/C(=C\c3ccc4c(c3)OC(O)O4)C(=O)O2)c1 (centres undefined)
inactive: [1] -1.9% | [2] 6.55% | [3] 4.95% | [4] 3.55% | [5] 7.05% | [6] -16.4%

CN(C)CCC(O)(c1ccccc1)C(O)(CCN(C)C)c1ccccc1 (centres undefined)
inactive: [1] -3.15% | [2] -14.8% | [3] -8.45% | [4] -8.85% | [5] -13.8% | [6] -16.4%

O=[N+]([O-])c1ccc(Nc2ccc(Cl)cc2)c2nonc12
inactive: [1] -24.7% | [2] -7.9% | [3] 25.7% | [4] 18.4% | [5] 8.85% | [6] 23.4%
